A selection: hits, their analogues and other compounds. The true share with any hit is near 3.5%.
RE007 growth inh: less growth of the S. pombe RE007 Vpr strain. S. pombe RE007 Vpr strain, BacTiter-Glo ATP luminescence, 24 h. Potency, µM (highest dose often 92.2 µM), without a hit: at the top dose activity change, negative = less growth, usual class: inhibitors. 0.21% of 360,000 active. AID 651644; active means well fitted falling curve with a large enough effect; inconclusive means small, poorly fitted or top-dose-only effect; inactive means no such curve, though single readings can be large or run the other way; further: on the % scale 0 is the no-effect control and ±100 the full control effect; nearly all actives have a fitted effect of over 50% in size
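Fission yeast strain RE007, carrying one chromosomally integrated HIV-1 vpr copy, was seeded at OD 0.01 in PMG+AL medium with 23 nL pinned compound. After 24 h at 30 °C and 99% humidity, viability was read by BacTiter-Glo luminescence.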
Sm TGR block: inhibitors of Schistosoma mansoni thioredoxin glutathione reductase; Potency, µM (highest dose often 114 µM), for the others: at the top dose activity change, negative = inhibition, actives largely listed as inhibitors; Q962Y6; 3% of 360,000 active; purified TGR, DTNB reduction, TNB absorbance 405 nm; further: on the % scale 0 is the no-effect control and ±100 the full control effect; nearly all actives have a fitted effect of over 60% in size
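TGR 20 nM + NADPH 100 uM (dispensed conc.), cpd preinc 15 min RT; start with NADPH (500 uM addition) then DTNB (15 mM addition). Kinetic TNB absorbance, 405 nm filter. Four-parameter Hill fit across titration.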
Tb PYK inh: inhibitors of Trypanosoma brucei pyruvate kinase; Q57TT1; Potency, µM (highest dose often 76.8 µM), inactives show at the highest dose activity, negative = inhibition, usual class: inhibitors; TbPYK enzyme, Kinase-Glo Plus ATP luminescence, 45 min; 0.12% of 410,000 active; further: on the % scale 0 is the no-effect control and ±100 the full control effect; nearly all actives have a fitted effect of over 50% in size
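Luminescence from Kinase-Glo Plus, added after a 45-minute room-temperature reaction, served as the end-point read-out. The enzyme and substrate were preincubated with compound before ADP (130 uM final) initiated turnover. Concentration-effect curves came from normalized qHTS data.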
NS1 function inh: inhibitors of influenza NS1 protein function. Potency, µM (top dose mostly 46.1 µM), for the others: at the highest dose activity, positive = more growth. 0.4% of 270,000 active. AID 2326; calls by dose curve; further: actives are rising curves; nearly all actives have a fitted effect of over 50% in size
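Read-out: OD600 growth recovery of NS1-expressing budding yeast. Cells grown overnight at 30C in -URA glucose medium, washed, resuspended and diluted 1:100 in 2% galactose assay medium, pH 6.0. Same strain lacking NS1 served as positive control.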
FBPA Giardia inh: blocks Giardia fructose-bisphosphate aldolase activity | AID 2451 | Potency, µM (highest dose often 59.6 µM), without a hit: top-dose activity, negative = inhibition, actives largely listed as inhibitors | purified Giardia FBPA | 0.71% of 290,000 active; further: on the % scale 0 is the no-effect control and ±100 the full control effect; nearly all actives have a fitted effect of over 55% in size
Target sequence (A8B2U2 whole entry, looked up): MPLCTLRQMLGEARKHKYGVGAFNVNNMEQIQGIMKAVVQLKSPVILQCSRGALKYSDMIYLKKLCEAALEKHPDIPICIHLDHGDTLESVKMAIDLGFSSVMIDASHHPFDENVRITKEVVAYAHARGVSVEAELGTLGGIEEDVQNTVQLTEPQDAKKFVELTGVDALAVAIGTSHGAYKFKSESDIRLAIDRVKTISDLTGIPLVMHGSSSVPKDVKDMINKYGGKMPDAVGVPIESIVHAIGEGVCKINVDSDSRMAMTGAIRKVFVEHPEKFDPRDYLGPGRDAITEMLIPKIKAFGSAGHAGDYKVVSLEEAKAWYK
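Giardia FBPA (40 nM reagent) was preincubated 10 min at RT with compound (up to 57.5 uM final), then substrate plus GAPDH/TPI/NAD/arsenate coupling system with diaphorase/resazurin was added; resorufin fluorescence (525/598 nm) was read after 20 min.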
LmPK inh: blocks Leishmania mexicana pyruvate kinase activity | purified LmPK, Kinase-Glo ATP luminescence, 1 h | Potency, µM (doses to about 57.5 µM), for inactives: at the top dose activity change, negative = inhibition, most hits filed as inhibitors | Q27686 | 0.37% of 290,000 active; further: on the % scale 0 is the no-effect control and ±100 the full control effect
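Screened at intermediate enzyme activity to detect both inhibitors and activators: LmPK at 0.1 nM, with a 0.5 nM enzyme column as activation reference. PEP 0.5 mM, ADP 0.1 mM; ATP detected by luminescence after 1 h.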
Numbers without * were called inactive. Unless noted, the call rests on the fitted dose curve; in most records, active means well fitted curve in the direction sought with a large enough effect; inconclusive means small, poorly fitted or top-dose-only effect, or another doubt; inactive means no such curve, though single readings can be large; an effect the other way counts as inactive or inconclusive. Potency means the concentration at half of the fitted maximal effect.

`COc1ccc2c(c1)cc1c(=O)n(CC(=O)NC3CCCCC3)nc(C)n12` gave Sm TGR block 0% and Tb PYK inh -1%.
Screening Cc1cc(-c2ccco2)n(CC(=O)NCc2ccco2)n1 returned RE007 growth inh 17%, Sm TGR block 40µM*, Tb PYK inh -13%, NS1 function inh -6%, FBPA Giardia inh -3% and LmPK inh 7%.
Screening COc1ccc(OCCCC(=O)OCC(=O)c2ccc3c(c2)NC(=O)CO3)cc1 returned RE007 growth inh -4%, Sm TGR block 45µM* and Tb PYK inh -3%.
Screening NCCCn1c(C(=O)c2cc(Cl)c(N)c(Cl)c2)c2ccccc2[n+]1[O-] returned RE007 growth inh -12%, Sm TGR block 35µM* and Tb PYK inh -3%.
`Cn1c(=O)c2sccc2n2c(CCC(=O)Nc3ccc(F)cc3)nnc12` gave Sm TGR block 1% and Tb PYK inh 1%.
Screening CC(=O)OC1CC(OC2C(O)CC(OC3C(O)CC(O[C@H]4CC[C@]5(C)C6CC[C@]7(C)[C@@H](C8=CC(=O)OC8)[C@@H](O)C[C@]7(O)[C@@H]6CC[C@@H]5C4)OC3C)OC2C)OC(C)C1OC1OC(CO)C(O)C(O)C1O (stereo partly drawn) returned Tb PYK inh 1%.
CC(=O)N1CCN(c2csc3ccc(F)cc3c2=O)CC1 was read as Sm TGR block 89µM* and Tb PYK inh -15%.
For COc1cccc2cc(C(=O)C3=C(O)C(=O)N(c4cc(C)on4)C3c3cccs3)oc12 (stereo not drawn) the results were RE007 growth inh 12%, Sm TGR block 28µM*, Tb PYK inh -5%, NS1 function inh 9%, FBPA Giardia inh inconclusive and LmPK inh 2%.
For CCOc1ccc(NC(=O)CCc2nc3cccnc3n2-c2ccccc2)cc1 the results were Sm TGR block 5% and Tb PYK inh 4%.
`Cc1cccc(NC(=O)CN2C(=O)N/C(=C/c3cc(C)n(C)c3C)C2=O)c1` gave RE007 growth inh -13%, Sm TGR block 25µM*, Tb PYK inh -19%, FBPA Giardia inh -11% and LmPK inh -3%.
Screening Cc1cc(NS(=O)(=O)c2ccc(NC(=O)c3ccco3)cc2)nc(C)n1 returned RE007 growth inh 2%, Sm TGR block -25%, Tb PYK inh -6%, NS1 function inh 9%, FBPA Giardia inh 4% and LmPK inh 4%.
`CC(=O)C1=NOC2C(=O)N(c3ccccc3)C(=O)C12` (stereo not drawn) gave Sm TGR block 11µM*, Tb PYK inh -9%, NS1 function inh -2%, FBPA Giardia inh -2% and LmPK inh -4%.
Screening N#CC1=C(N)Oc2n[nH]c(-c3cccs3)c2C1c1ccncc1 (stereo not drawn) returned RE007 growth inh 3%, Sm TGR block 5%, Tb PYK inh 1%, FBPA Giardia inh -10% and LmPK inh 6%.
`CCOC(=O)NC1(NCC(C)C)Oc2ccccc2O1` gave RE007 growth inh -1%, Sm TGR block 22µM*, Tb PYK inh -14%, NS1 function inh 0%, FBPA Giardia inh inconclusive and LmPK inh -2%.
Screening CCN(CC(=O)NC(C)(C)C)C(=O)COc1c(Cl)cc(Cl)c2ccc(C)nc12 returned RE007 growth inh inconclusive, Sm TGR block 16µM*, Tb PYK inh -2%, NS1 function inh -32%, FBPA Giardia inh -16% and LmPK inh -2%.
CCOC(=O)c1ccc(NC(=O)CCCc2nc(-c3ccccc3Cl)no2)cc1 was read as Sm TGR block 3% and Tb PYK inh -2%.
`O=C(c1ccco1)N1CCn2cccc2C1c1ccccc1` (stereo not drawn) gave RE007 growth inh -5%, Sm TGR block 35µM*, Tb PYK inh -3%, FBPA Giardia inh -17% and LmPK inh 4%.
For CCOC(=O)c1ccc(NC(=O)CCc2c(C)nc3nc[nH]n3c2=O)cc1 the results were Sm TGR block 0% and Tb PYK inh -8%.
`COc1ccc(NC(=O)c2ccco2)cc1NC(=O)c1ccco1` gave RE007 growth inh 2%, Sm TGR block -20%, Tb PYK inh 1%, NS1 function inh -14%, FBPA Giardia inh 5% and LmPK inh -1%.
`Cc1ccc(C)c(CN2C(=O)c3ccccc3S(=O)c3ccc(C(=O)N4CCCCC4)cc32)c1` (stereo not drawn) gave Sm TGR block 3% and Tb PYK inh -2%.
Screening Cc1ccc(/C=[N+](/C)[O-])cc1 returned RE007 growth inh 5%, Sm TGR block 5%, Tb PYK inh 0%, FBPA Giardia inh 0% and LmPK inh -10%.
`O=C(COC(=O)CCC(=O)c1ccc(Cl)cc1)NCc1ccco1` gave RE007 growth inh -17%, Sm TGR block 18µM*, Tb PYK inh -2%, FBPA Giardia inh -5% and LmPK inh 0%.
Nc1nc(CCl)nc(N(c2ccccc2)c2ccccc2)n1 was read as RE007 growth inh 2%, Sm TGR block 11µM*, Tb PYK inh -6%, NS1 function inh inconclusive, FBPA Giardia inh 8% and LmPK inh 1%.
For O=S(=O)(C/C(=C/CO)S(=O)(=O)c1ccccc1)c1ccccc1 the results were RE007 growth inh -6%, Sm TGR block 4.5µM*, Tb PYK inh -1%, NS1 function inh 14%, FBPA Giardia inh 0% and LmPK inh 1%.
Screening c1ccc(C[n+]2cccc(-c3ccccc3)c2)cc1 returned RE007 growth inh -4%, Sm TGR block 1%, Tb PYK inh -5%, NS1 function inh 9%, FBPA Giardia inh -2% and LmPK inh -1%.
Screening O=C(c1ccc(Cl)cc1)c1ccc(CN2C(=O)c3ccccc3C2=O)o1 returned RE007 growth inh -12%, Sm TGR block -33%, Tb PYK inh -3%, NS1 function inh -53%, FBPA Giardia inh 3% and LmPK inh 1%.
COc1ccc(-c2cc(OC(=O)c3ccc(F)cc3)c3c(C)oc(C)c3c(=O)c2)cc1 was read as Sm TGR block 35µM*, NS1 function inh -7%, FBPA Giardia inh inconclusive and LmPK inh 1%.
Screening CSc1ncc(C(=O)Nc2cc(Cl)ccc2C)c(-c2ccccc2)n1 returned Sm TGR block -4% and Tb PYK inh -3%.
O=C(CCCn1c(=S)[nH]c2ccc(Br)cc2c1=O)NCC1CCCO1 (stereo not drawn) was read as RE007 growth inh -10%, Sm TGR block 7%, Tb PYK inh -2%, NS1 function inh 1.8µM*, FBPA Giardia inh inconclusive and LmPK inh -16%.

Source: PubChem
